Test results as given in article PMC12864922, “TDP-43 directly inhibits mRNA accumulation in neurites through modulation of mRNA stability”.
Over roughly 9,900 sequences, “r (bound/input frequency ratio)” has its median near 0.7; the highest 2% begin near 6.5. This is one part of a sample in which the highest values are shown more often than they occur.

B1: ENSMUSG00000028439.214|Fam219a|183:189;217:221 (ssRNA)
RNA: GGGAGUUCUACAGUCCGACGAUCGCUUCGAUAUCCGCAUGCUAUCUGGAACCUGGGUUCUGGUCCCAGCCUCGGCAUUCUCCCUGAGCUCCUAAGCAAUUCCCAGGCUUCUCUAGGGCUUCAGUUCUCACAACUGGAAAAUAAAGAGUAGCUGACAUCACCGACAGAGUCUUUUCAUACCAGAAGGAAUUUCUUCACAGGAGUUUCUGCAAAAGACUAUGACAUCACACACACUGUGGUCUCACGAGGUACCUGGAGGUCAUACUGCACGGACAUGGGAAGUACGUGAAGAUUUAUUUCGGGACUCUUGCGGUCGCACUAGUGUGGAAUUCUCGGGUGUCAAGG
B2: ENSMUSG00000004113.200|Cacna1b|94:98 (ssRNA)
RNA: GGGAGUUCUACAGUCCGACGAUCGCUUCGAUAUCCGCAUGCUACCUGAUCUCUGGCUCUGAGCAUCGUGGAUGAGGUACGGCCUCAGGAAGCAUCGGGUGGAUUGGGUGGGAGCUGCUCAGAGCAGCACGGGGGCUACACACUUAGGGACAUUGACAGUGUCCAUCAGCAUGUCAGAGAAGCAGCUGUAGUGCCCGUGUUUCUCCCUGAGUCAUGGGUUCUGAAGAAGCCAGAGCGGCACAAUGCGUGCUUGCAUGAGGCACUUUCAGCCUUUUUAAAUCUGACUCUCAGGGAUGGGAUGCCUCUCUUGCGGUCGCACUAGUGUGGAAUUCUCGGGUGUCAAGG
B3: ENSMUSG00000090935.682|Synj2bp (ssRNA)
RNA: GGGAGUUCUACAGUCCGACGAUCGCUUCGAUAUCCGCAUGCUAACUGUCAGGAGCUCUCUCUCUCUGCUUAGAAUCAUCCAGACAGCGGGCUGGUCAGCCCACAUUAAAUAAGAACAUGUGGGACUAGAAUUCAGUCAACAAUGACAUGUUUCAUCAGGUGGUUAAAAUGUACAGAUUCUGUUGGAAAUGUUCCAUGGUAUUUCAAUAGCCAGAAUGAAGAACUGGGCUAAGUCCAGAGCUCUGCUCUCUGAGCAUCUGCCCCAGAUACAGAGGCAGAGUAUGAAGUGGAACAUUGUUUUAUUCUCUUGCGGUCGCACUAGUGUGGAAUUCUCGGGUGUCAAGG
B4: ENSMUSG00000029028.246|Lrrc47|180:184 (ssRNA)
RNA: GGGAGUUCUACAGUCCGACGAUCGCUUCGAUAUCCGCAUGCUAUCCUCGUGGCAGACCCUGGACAACGCUGGUAGCUGUUCUCCAUGAGACACGGCUGCUCACAGGUCCCUUUGAGUGGCUGUGGCAAGUACUCACCUACUAAGUGUUUAGGGUGGAGCUAUCCUGUGCUCACCCUGUCUCCCCCCAGUUCCUGCUGUUCCCUCCAGCCCAGCCCAGCCCAGCACACAGAUUCAUUGAGAUUUUUGAAACUGUUUUUACAGAUUCAAGCAGAACGCCUCUUUGUUCUAAUAAAAACCCUUGGUCUCUUGCGGUCGCACUAGUGUGGAAUUCUCGGGUGUCAAGG
B5: ENSMUSG00000061578.401|Ksr2 (ssRNA)
RNA: GGGAGUUCUACAGUCCGACGAUCGCUUCGAUAUCCGCAUGCUAUUAAUGUACAGACAUCUGGAUCAAGGGAUUAAAAAAAAAAGAAUCAGUCUCUUCCCGGAGGAAGCAUCCGGGGGAAAUGUAUUCCUUCGCCCUGCAAGGAGCCAAUGGGAAGAGAGGGGACCAUAUAGUUAGAGACAUUCCCUACCCCCCGACCACUGACCCGUCCAGACCCUCGCUUCUUACAAUGCCUCUUCUUCUGCCAGACCAGCCACCUGCCCCACUAACACCAAAUGGCUUCUGUCCCUGCUUCACGUUGCAAACUCUUGCGGUCGCACUAGUGUGGAAUUCUCGGGUGUCAAGG
B6: ENSMUSG00000061578.1371|Ksr2 (ssRNA)
RNA: GGGAGUUCUACAGUCCGACGAUCGCUUCGAUAUCCGCAUGCUACUUACAUCUCUGACCCAGUGAUCUUUCUAGGGGUCUGUCACAUGUCCCAACAGGUGGACAGCUCUCCAAGUCACCAACCUGAGGAAAAUAUCCCUCCUUGUAAAAAGGCUUUCUCUUUGUAAAUGAUUCUGUUGCCUUUUUCUAAACACAAAGUAUAUAUACCUAUAAAUGCUAUAUAUAUUAUAUAUGUGUAUAUACAUAAAGACUACUUCUUGUACAGCCCUCCACGGACCUCAGGCCCACUGUUUUCUCCAUGUCUGCUCUUGCGGUCGCACUAGUGUGGAAUUCUCGGGUGUCAAGG
B7: ENSMUSG00000022095.129|Fam160b2|254:258 (ssRNA)
RNA: GGGAGUUCUACAGUCCGACGAUCGCUUCGAUAUCCGCAUGCUACAGCUGGUUCCUCUCUGGCGCCUUCUGAACCCGUCUCAGCAAGUCCGAAACACCUGGGCAGAGAGGUCAUUGACCAGGGAUGGGGGCCCUUGCCCUCUGAAUCCUGCCCAGUGCCCAGGGGUCCAGGUGGAAUGUGGUCCUGGGGACUAUAGGAACUCAAGGUACAGAUGGGACAGGGCACCCCAACUCCAAACCCCAGAAGCCUAGUGAGGCUAGGCCGAGACACAAGCAGAUAGCUCUGGCAUUGUUCUUCCAUACUCCUCUUGCGGUCGCACUAGUGUGGAAUUCUCGGGUGUCAAGG
B8: ENSMUSG00000042529.446|Kcnj12 (ssRNA)
RNA: GGGAGUUCUACAGUCCGACGAUCGCUUCGAUAUCCGCAUGCUAAGCCCAUCUGGUGCUGUGCACCUGGUCCUUGUCCAGCCGAGGGCCUGGGGGCAGAAGAACACACCAUAGGGAGGCCCUUGUAUGGGUGUCUGCCCUAUGUGAGGUCAUAGAAUGUUAAAUCUAUUUUAAACGGUGAAACUGGAGAAUUUUCAUGUUAUUUUCAAUAAUAGUGGUAUCUAAAGAUGUAGGCAACAAGACUAGACCACAUUAAAUGCAUUUUGAUCUCUUUGAAUGCUACUGUGUUGAGAUGUGCGUCUCACCUCUUGCGGUCGCACUAGUGUGGAAUUCUCGGGUGUCAAGG
B9: ENSMUSG00000022095.98|Fam160b2|79:83 (ssRNA)
RNA: GGGAGUUCUACAGUCCGACGAUCGCUUCGAUAUCCGCAUGCUAGGGGAAGCCCCCUCUUCCUGCUCUACCCUCCUGGAGGCUGUUGCAAAAUUCCCAACUGCCUCCUGGCAGAGGCCCAAACAUACCUCUGCGCCCAGGCGGGGGCAGCUGCUAACAAGAGCCCUGGCGCAGCUGCAGCCAGGGCAGGCGAGAGCCUUGGAGCUGGGUGCCAGGCUCCAGCUCCAGCUCCAGCUGGUUCCUCUCUGGCGCCUUCUGAACCCGUCUCAGCAAGUCCGAAACACCUGGGCAGAGAGGUCAUUGACCUCUUGCGGUCGCACUAGUGUGGAAUUCUCGGGUGUCAAGG
B10: ENSMUSG00000090935.122|Synj2bp|46:51;222:232 (ssRNA)
RNA: GGGAGUUCUACAGUCCGACGAUCGCUUCGAUAUCCGCAUGCUAUUCGUGAGAUACCGAAAGCAGCUUUGAAAUGCUUGCUGUCUUCCACACACACCAAUGAACUCUCUCUCUCACUCACCAUCUCUGACAUCCUCCCAUAUUCUUUCUCCUCCACAUAGCCAAUACAAGAUUUAAAGUGACUGCUUAUCACCCAAAACCCUGCUAUUCAAAAUCUCCUAUUCUAAUGGAAGAGUACAGGGGUUAUUUGAAGAAAAGCUGUGGUGCACACACACACGGGGAAGCCUUGCUUAGAAUGAAUGAGACUCUUGCGGUCGCACUAGUGUGGAAUUCUCGGGUGUCAAGG
B11: ENSMUSG00000058297.93|Spock2 (ssRNA)
RNA: GGGAGUUCUACAGUCCGACGAUCGCUUCGAUAUCCGCAUGCUAAGGGAGGGCAGGCAGCUGAAAGCUGAGCGUCCUCCCCAAAUUGGGCUGAUUUGAUAUGAAAGCCCCACCACGGUCUUGUGGUGAUGAGGCAGGACCUGUACACACAGCAAGGCUUACUAUCCGUCUCCUGACAUCCGAAGAGCUCGUCGCAGGUGUGUCUAAUGGCCCUUGGGCUGCACGUGGUUAAGCAUAGCUGUCUCUGUGGCCCAACACAAAGAGGUAAACUUACUUAAAACACAGGGGUUUUGUUGCUGUUUGUUCUCUUGCGGUCGCACUAGUGUGGAAUUCUCGGGUGUCAAGG
B12: ENSMUSG00000004113.177|Cacna1b|55:59;63:67;78:82;232:236 (ssRNA)
RNA: GGGAGUUCUACAGUCCGACGAUCGCUUCGAUAUCCGCAUGCUAGUAACUUUAAAAAAAAAGUCAACAUGUAGGAAGGUCUCCAUUUUGCAUUGUUUCACACACUUCAUACCAAUGUUCCUCAUACUUUCUACCCUGCCUGGGAUGUCCCCAAUGACCCUGGCUCCUCUGCUCAACCAAGUGCCUGAUCUCUGGCUCUGAGCAUCGUGGAUGAGGUACGGCCUCAGGAAGCAUCGGGUGGAUUGGGUGGGAGCUGCUCAGAGCAGCACGGGGGCUACACACUUAGGGACAUUGACAGUGUCCAUCUCUUGCGGUCGCACUAGUGUGGAAUUCUCGGGUGUCAAGG
B13: ENSMUSG00000042529.443|Kcnj12 (ssRNA)
RNA: GGGAGUUCUACAGUCCGACGAUCGCUUCGAUAUCCGCAUGCUAGAUGAAGCAGCUGCCCUGAGCCCAUCUGGUGCUGUGCACCUGGUCCUUGUCCAGCCGAGGGCCUGGGGGCAGAAGAACACACCAUAGGGAGGCCCUUGUAUGGGUGUCUGCCCUAUGUGAGGUCAUAGAAUGUUAAAUCUAUUUUAAACGGUGAAACUGGAGAAUUUUCAUGUUAUUUUCAAUAAUAGUGGUAUCUAAAGAUGUAGGCAACAAGACUAGACCACAUUAAAUGCAUUUUGAUCUCUUUGAAUGCUACUGUGCUCUUGCGGUCGCACUAGUGUGGAAUUCUCGGGUGUCAAGG

These binders were tested against TDP-43 (Homo sapiens, UniProt Q13148 1-414) (assay: RNA Bind-n-Seq with designed 260-mer pool; 25 mM Tris-HCl, 150 mM KCl, 3 mM MgCl2, BSA (printed 500 mg/mL), 20 units/mL SUPERase IN; pH not stated; 500 nM RNA pool, 1 h, 4 C; TDP-43 5, 50, 500 nM; high values mean tight binding). Conditions: protein: recombinant; tags: SBP (GST cleaved off with PreScission; pGEX-GST-SBP).
Summary of the method: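 The incubation lasted 1 h at 4 °C and used 500 nM of an in vitro-transcribed 260-nt 3′ UTR oligo pool with recombinant SBP-tagged TDP-43 at 5, 50 or 500 nM immobilized on streptavidin beads. It took place in 25 mM Tris-HCl, 150 mM KCl, 3 mM MgCl2, BSA and SUPERase IN. Bound RNA was washed, eluted with biotin, converted to cDNA, PCR-amplified and sequenced to give R, each oligo's normalized abundance in the bound sample divided by that in input. Two independent protein batches provided the duplicates.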

Sequence of TDP-43 (Q13148 whole entry): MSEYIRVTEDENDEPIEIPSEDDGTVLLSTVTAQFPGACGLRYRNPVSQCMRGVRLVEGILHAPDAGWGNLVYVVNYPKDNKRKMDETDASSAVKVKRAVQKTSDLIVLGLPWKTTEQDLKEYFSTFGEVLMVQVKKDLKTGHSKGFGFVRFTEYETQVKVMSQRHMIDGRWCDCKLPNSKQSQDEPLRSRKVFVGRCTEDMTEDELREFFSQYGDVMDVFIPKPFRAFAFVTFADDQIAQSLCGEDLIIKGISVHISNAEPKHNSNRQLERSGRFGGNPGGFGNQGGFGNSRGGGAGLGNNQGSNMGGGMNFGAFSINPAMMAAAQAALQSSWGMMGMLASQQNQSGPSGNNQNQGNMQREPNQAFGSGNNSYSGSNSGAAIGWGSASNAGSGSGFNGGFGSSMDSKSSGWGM

| Binder | binding signal |
| --- | --- |
| B1 | 0.393 R (bound/input frequency ratio) |
| B2 | 0.929 R (bound/input frequency ratio) |
| B3 | 0.473 R (bound/input frequency ratio) |
| B4 | 0.573 R (bound/input frequency ratio) |
| B5 | 0.446 R (bound/input frequency ratio) |
| B6 | 0.0492 R (bound/input frequency ratio) |
| B7 | 0.357 R (bound/input frequency ratio) |
| B8 | 1.1 R (bound/input frequency ratio) |
| B9 | 0.706 R (bound/input frequency ratio) |
| B10 | 2.71 R (bound/input frequency ratio) |
| B11 | 0.528 R (bound/input frequency ratio) |
| B12 | 0.533 R (bound/input frequency ratio) |
| B13 | 1.32 R (bound/input frequency ratio) |
